{"source": "PubChem BioAssay AID1964107", "about": "(National Center for Advancing Translational Sciences (NCATS), 2024)", "note": "The whole screen tested about 31,000 compounds, of which about 360 (1.2%) were called active. Not shown: some 8% with an inconclusive outcome. This excerpt belongs to a sample that is enriched for actives. A number with no mark means an inactive call. The call rests on the fitted dose curve. On the % scale 0 is the no-effect control and ±100 the full control effect; potency means the concentration at half of the fitted maximal effect."}
{"target": "Polyprotein P1234 (Chikungunya virus (strain S27-African prototype)) (UniProt Q8JUX6)", "sequence (Q8JUX6 whole entry, looked up)": "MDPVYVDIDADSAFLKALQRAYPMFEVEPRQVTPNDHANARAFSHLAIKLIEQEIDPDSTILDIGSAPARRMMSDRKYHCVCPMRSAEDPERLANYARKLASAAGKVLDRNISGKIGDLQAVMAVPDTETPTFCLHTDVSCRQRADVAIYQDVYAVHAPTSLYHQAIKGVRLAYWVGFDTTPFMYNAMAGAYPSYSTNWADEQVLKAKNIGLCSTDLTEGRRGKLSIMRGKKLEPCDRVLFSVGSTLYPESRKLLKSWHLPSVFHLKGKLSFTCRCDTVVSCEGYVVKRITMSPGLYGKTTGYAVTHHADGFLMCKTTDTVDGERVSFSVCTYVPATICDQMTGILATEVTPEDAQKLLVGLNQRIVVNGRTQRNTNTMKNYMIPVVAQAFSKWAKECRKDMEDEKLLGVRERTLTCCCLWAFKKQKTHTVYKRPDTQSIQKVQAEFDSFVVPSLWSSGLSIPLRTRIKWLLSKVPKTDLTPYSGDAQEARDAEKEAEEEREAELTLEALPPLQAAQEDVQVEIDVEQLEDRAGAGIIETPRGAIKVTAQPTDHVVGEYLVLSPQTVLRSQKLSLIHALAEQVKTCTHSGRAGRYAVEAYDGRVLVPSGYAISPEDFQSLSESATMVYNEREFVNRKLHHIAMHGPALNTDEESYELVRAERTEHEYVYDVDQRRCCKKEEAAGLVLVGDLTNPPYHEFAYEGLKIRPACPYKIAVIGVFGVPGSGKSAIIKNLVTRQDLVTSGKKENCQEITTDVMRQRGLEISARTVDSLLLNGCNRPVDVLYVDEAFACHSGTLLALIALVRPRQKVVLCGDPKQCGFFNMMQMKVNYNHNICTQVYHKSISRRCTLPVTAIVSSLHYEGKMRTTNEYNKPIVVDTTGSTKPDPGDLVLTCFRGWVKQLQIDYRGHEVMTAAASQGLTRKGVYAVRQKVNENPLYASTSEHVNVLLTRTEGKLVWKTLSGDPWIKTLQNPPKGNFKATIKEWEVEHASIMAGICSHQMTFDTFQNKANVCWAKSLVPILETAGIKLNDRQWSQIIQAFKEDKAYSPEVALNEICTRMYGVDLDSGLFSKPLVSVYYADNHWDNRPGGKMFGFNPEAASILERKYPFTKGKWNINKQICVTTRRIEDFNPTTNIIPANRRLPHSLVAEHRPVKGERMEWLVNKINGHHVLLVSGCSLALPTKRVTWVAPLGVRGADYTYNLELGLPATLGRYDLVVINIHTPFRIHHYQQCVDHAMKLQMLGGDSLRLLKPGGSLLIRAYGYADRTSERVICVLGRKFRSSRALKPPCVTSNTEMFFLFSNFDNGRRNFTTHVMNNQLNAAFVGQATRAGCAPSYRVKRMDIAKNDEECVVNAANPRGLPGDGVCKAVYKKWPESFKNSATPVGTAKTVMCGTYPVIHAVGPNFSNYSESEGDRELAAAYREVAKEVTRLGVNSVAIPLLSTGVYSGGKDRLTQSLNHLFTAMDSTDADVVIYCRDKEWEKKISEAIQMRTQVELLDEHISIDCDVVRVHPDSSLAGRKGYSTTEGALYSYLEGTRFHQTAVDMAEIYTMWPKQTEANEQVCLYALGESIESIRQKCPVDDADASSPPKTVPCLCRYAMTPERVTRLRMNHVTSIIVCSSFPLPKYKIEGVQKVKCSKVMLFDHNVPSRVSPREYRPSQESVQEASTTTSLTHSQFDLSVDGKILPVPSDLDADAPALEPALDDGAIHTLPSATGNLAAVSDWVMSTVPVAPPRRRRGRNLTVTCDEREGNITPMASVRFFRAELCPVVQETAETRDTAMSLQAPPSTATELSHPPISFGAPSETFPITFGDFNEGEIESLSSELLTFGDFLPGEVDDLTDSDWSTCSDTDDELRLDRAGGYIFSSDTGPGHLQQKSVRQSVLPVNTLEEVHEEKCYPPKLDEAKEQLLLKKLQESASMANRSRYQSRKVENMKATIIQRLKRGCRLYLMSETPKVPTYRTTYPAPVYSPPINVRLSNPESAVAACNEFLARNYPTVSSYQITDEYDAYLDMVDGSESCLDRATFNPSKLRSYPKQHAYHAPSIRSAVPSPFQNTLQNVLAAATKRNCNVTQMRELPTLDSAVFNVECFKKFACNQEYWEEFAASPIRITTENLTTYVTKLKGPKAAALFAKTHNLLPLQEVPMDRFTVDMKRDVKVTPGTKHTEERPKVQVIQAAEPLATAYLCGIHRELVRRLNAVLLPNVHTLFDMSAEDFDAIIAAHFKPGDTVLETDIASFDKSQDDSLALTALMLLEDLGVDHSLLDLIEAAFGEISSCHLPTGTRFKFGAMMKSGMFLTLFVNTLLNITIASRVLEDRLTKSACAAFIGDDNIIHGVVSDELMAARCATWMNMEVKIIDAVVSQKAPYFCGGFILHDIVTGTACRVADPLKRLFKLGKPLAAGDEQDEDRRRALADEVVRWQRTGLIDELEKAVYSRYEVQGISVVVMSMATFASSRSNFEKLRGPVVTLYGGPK", "test": "Primary qHTS for inhibitors of NSP2Pro chikungunya virus (CHIKV); further: nearly all actives have a fitted effect of over 60% in size", "conditions": "FRET peptide cleavage, fluorescence 1 h; series mostly up to 24.9 µM; activity change, negative = inhibition: at the top concentration", "text": "PI: Natalia J. Martinez Ph.D. National Center for Advancing Translational Sciences (NCATS), National Institute of Health (NIH), Rockville, Maryland Chikungunya virus (CHIKV) is a mosquito-borne RNA virus that has emerged as one of the most important global arboviral threats in the last decade. Although the first CHIKV vaccine has recently been FDA approved for use in healthy adults at increased risk, to date, there are no available antiviral drugs for CHIKV infection. CHIKV nsP2 protease plays a crucial role in the processing of the viral polypeptide precursor to release enzymes required for viral replication, thus making it a promising drug target for antiviral discovery. Here, we established a high-throughput pipeline to identify small molecule inhibitors of nsP2 proteolytic activity. The pipeline is composed of a suite of 1,536-well in vitro assays to support quantitative high-throughput (qHTS) screening campaigns. Specifically, we developed a fluorescence resonance energy transfer (FRET)-based assay using a fluorogenic peptide substrate encompassing an endogenous cleavage site and purified recombinant protease domain (nsP2pro). Using this assay, we interrogated ~37,000 small molecules, including those in drug repurposing libraries as well as chemically diverse and medicinal chemistry-friendly compounds. Hits were selected for follow-up validation against full-length nsP2 and an additional peptide. FRET-based 1,536-well assays for papain, hepatitis C virus NS3-4A, and human furin proteases were implemented to characterize compound selectivity. […] Novel compounds were identified to be potential nsP2 inhibitors and molecular docking analyses were performed to explain the binding mode of selected hits. In vitro antiviral activity was evaluated for a subset of compounds using a high-throughput CHIKV infection assay. To our knowledge, the pipeline presented here is unprecedented for CHIKV antiviral discovery research.\nPROTOCOL TABLE (as described by Inglese J, Shamu CE and Guy RK. 2007) SEQUENCE No. (e.g., 1, 2, 3, etc.); […] (e.g., Cells, Incubation, Reagent, etc.); VALUE; DESCRIPTION. 1; Control / Compound; 20 nL; Echo 655 acoustic dispenser, Greiner 1536-well solid bottom black plate. 2; Enzyme; 4 uL; BioRAPTR FRD liquid dispenser (Beckman Coulter). 3; Incubation; 15 min; room temperature. 4; Reagent; 4 uL; 2.5 uM Peptide 2 substrate. 5; Incubation; 1 hr; room temperature. 6; Detection; Fluorescence; WiewLux microplate reader (PerkinElmer), 525 nm excitation, 598/25 nm emission. NOTES (numbers refer to sequence numbers above). 1. Briefly, 20 nL DMSO, positive control ZnAc (20nM final concentration), and test compounds were transferred into a 1,536-well solid bottom black plate (789176-F, Greiner One) via Echo 655 acoustic dispenser (Beckman Coulter). For primary screens, compounds were tested at 7 concentrations, 1:3 dilution points ranging from 25 uM to 34 nM. Follow-up confirmatory screens were carried out at 11 concentrations, 1:3 dilution points from 25 uM to 0.42 nM. 2. Four uL nsP2pro enzyme mix (150 nM final concentration) in 10 mM Tris-HCl pH 8.0 with 0.01% Tween 20 assay buffer was dispensed into the plate using a BioRAPTR FRD liquid dispenser (Beckman Coulter). 3. The plate was incubated at room temperature (protected from light) for 15 min 4. Four microliter of peptide 2 substrate (2.5 uM final concentration) in assay buffer was added to the plate. 5. After 1 hour, plates were immediately read on a ViewLux high-throughput CCD imager (Exposure = 10 sec, Gain = High, Speed = Slow, Binning = 2X). The above assay was also incorporated in the NCATS HTS facility41, which allowed for robotic liquid and compound dispensing, microplate handling, and fluorescence reading.. REFERENCE: Inglese J, Shamu CE and Guy RK, Reporting data from high throughput screening of small molecule libraries, Nature Chemical Biology, 2007, 3(8): 438-441. doi.org/10.1038/nchembio0807-438."}
{"smiles": "COC([CH2][Hg])CNC(=O)c1ccccc1OCC(=O)O", "note": "(stereo not given)", "Potency": "1.49 µM (active)"}
{"smiles": "O=C(Nc1ccc(O)c(-c2nc3ccccc3o2)c1)c1ccc(-c2cccc(Cl)c2)o1", "activity change, negative = inhibition": "-11.1%"}
{"smiles": "Cc1ccccc1-c1nc(NCc2ccc(-c3cccnc3)cc2)c2ccccc2n1", "outcome": "inactive"}
{"smiles": "CCc1ccc(C(=O)CC2(O)C(=O)N(CCc3ccccc3)c3ccc(Br)cc32)cc1", "note": "(stereo not given)", "activity change, negative = inhibition": "-13.5%"}
{"smiles": "CCC(CC)c1nn2cc(-c3ccccc3)nc2s1", "activity change, negative = inhibition": "-32.1%"}
{"smiles": "CC(C)NC(=O)NCC1Cn2cccc2C(=O)N1Cc1ccccc1", "note": "(stereo not given)", "activity change, negative = inhibition": "-12.1%"}
{"smiles": "N#Cc1ccc(NCCNCC(=O)N2CCCC2C#N)nc1", "note": "(stereo not given)", "outcome": "inactive"}
{"smiles": "COc1ccc(C2=NS(=O)(=O)N(C)C(C(=O)NC(C)c3ccccc3)=C2)cc1", "note": "(stereo not given)", "activity change, negative = inhibition": "-13.3%"}
{"smiles": "COc1cccc(-n2ccn(CC(=O)NCc3ccc(C)cc3)c(=O)c2=O)c1", "activity change, negative = inhibition": "-14.9%"}
{"smiles": "N#Cc1cc(-c2nc(Nc3ccc(F)c(F)c3)c3ccccc3n2)ccn1", "outcome": "inactive"}
{"smiles": "COCCCN1CCC(NC(=O)c2cc(Cl)c(N)c3c2OCC3)CC1", "outcome": "inactive"}
{"smiles": "CCc1nc(-c2ccc(OC3CCN(C(=O)Cc4c[nH]c5ccccc45)C3)cc2)no1", "note": "(stereo not given)", "activity change, negative = inhibition": "-4.97%"}
{"smiles": "COc1ccc(C(=O)Nc2cccc(C(=O)OCc3cc(=O)n4c5c(sc4n3)CCCC5)c2)cc1", "activity change, negative = inhibition": "-10.2%"}
{"smiles": "Cc1cc(C)cc(NC(=O)CSc2nc(=O)n(CCN3CCOCC3)c3c2CCC3)c1", "activity change, negative = inhibition": "-16.5%"}
{"smiles": "COCCNc1ncnc2c1c(-c1ccccc1)cn2-c1ccc(C)c(Cl)c1", "activity change, negative = inhibition": "-18.5%"}
{"smiles": "Cc1cc(-c2ccc(C)c(S(=O)(=O)N3c4ccccc4CC3C)c2)on1", "note": "(stereo not given)", "outcome": "inactive"}
{"smiles": "COc1cccc(-c2cc(C(=O)N3CCN(c4ncccn4)CC3)c3cnn(C)c3n2)c1", "outcome": "inactive"}
{"smiles": "O=C1C(F)N([S+](=O)([O-])c2ccc3c(c2)OCCO3)CCN1[S+](=O)([O-])c1c(F)cccc1F", "note": "(stereo not given)", "outcome": "inactive"}
{"smiles": "C=CC(=O)c1ccc2ccccc2c1", "Potency": "9.88 µM (active)"}
{"smiles": "CCC(C)C(=O)O[C@H]1[C@@H](OC(=O)c2ccoc2)C[C@](C)(O)[C@]23OC(C)(C)[C@H](C[C@H](OC(=O)c4ccoc4)[C@]12COC(C)=O)[C@H]3OC(C)=O", "note": "(stereo not given in full)", "activity change, negative = inhibition": "-3.85% [at 10 µM]"}
{"smiles": "COc1cccc(CNCCSc2nnnn2C)c1OCc1ccccc1Cl", "activity change, negative = inhibition": "-28.7%"}
{"smiles": "CC(C)Sc1oc(-c2cccs2)nc1S(=O)(=O)c1ccc(Cl)cc1", "activity change, negative = inhibition": "-23.7%"}
{"smiles": "O=C(Nc1ccccc1-c1cn2c(CN3CCNCC3)csc2n1)c1ccc2ccccc2n1", "activity change, negative = inhibition": "17.2%"}
{"smiles": "O=C(Nc1nc(-c2ccccc2)cs1)c1ccncc1NS(=O)(=O)c1ccc(Cl)cc1", "activity change, negative = inhibition": "2.25%"}
{"smiles": "Cc1cccc(Nc2nc(C)nc(N)c2S(=O)(=O)c2ccccc2)c1", "outcome": "inactive"}
{"smiles": "COc1ccc(OC)c(NC(=O)CSC2=Nc3ccccc3C3=NC(CC(=O)NCCc4ccccc4)C(=O)N23)c1", "note": "(stereo not given)", "activity change, negative = inhibition": "-8.36%"}
{"smiles": "CN[C@H]1CN(c2ccc3c(=O)c(C(=O)O)cn(-c4nccs4)c3n2)C[C@@H]1OC", "activity change, negative = inhibition": "-5.01% [at 5.1 µM]"}
{"smiles": "COCc1nc(C2CC(N)C2)cc(N2CCC(Cn3cccn3)CC2)n1", "note": "(stereo not given)", "activity change, negative = inhibition": "-3.16%"}
{"smiles": "O=C(c1cccc(F)c1)N1CCCC(CN2CCOCC2)CC1", "note": "(stereo not given)", "activity change, negative = inhibition": "-18.1%"}
{"smiles": "CCCN=C1S/C(=C\\c2ccc(OC[C@H](O)CO)c(Cl)c2)C(=O)N1c1ccccc1C", "activity change, negative = inhibition": "-11.9%"}
{"smiles": "CCOc1ccc(NC(=O)Cn2nc3n(c2=O)CCN(Cc2ccccc2C)C3=O)cc1", "activity change, negative = inhibition": "-3.88%"}
{"smiles": "COc1cc(OC)c(C(CC(=O)N2CC(C)CC(C)C2)c2ccc3c(c2)OCO3)c(OC)c1", "note": "(stereo not given)", "activity change, negative = inhibition": "-1.01% [at 39.2 µM]"}
{"smiles": "O=C(Nc1ncc(Cc2ccc(C(F)(F)F)cc2)s1)c1cnc(-c2ccccc2)o1", "activity change, negative = inhibition": "-4.65%"}
{"smiles": "CCS(=O)(=O)N1CCc2cc(C(=O)NCc3ccc(OC)cc3)ccc21", "outcome": "inactive"}
{"smiles": "Cn1nnnc1Sc1ncnc2scc(-c3ccccc3[N+](=O)[O-])c12", "activity change, negative = inhibition": "-0.0419%"}
{"smiles": "CCC(CC)[C@H](NC(C)=O)[C@@H]1[C@H](O)[C@@H](C(=O)O)C[C@H]1N=C(N)N", "activity change, negative = inhibition": "-4.24% [at 0.199 µM]"}
{"smiles": "O=C(Cc1ccccc1)Nc1sc2c(c1C(=O)Nc1ccc(Br)cc1)CCC2", "activity change, negative = inhibition": "12.8%"}
{"smiles": "O=C(CSc1nccn1C1CCCC1)Nc1cc(C(F)(F)F)ccc1Cl", "activity change, negative = inhibition": "-12.2%"}
{"smiles": "COc1ccc(CN2CCN(CCCSc3cc(C(C)(C)C)c(O)c(C(C)(C)C)c3)CC2)c(OC)c1OC", "activity change, negative = inhibition": "11.3% [at 5.1 µM]"}
{"smiles": "Cc1ccc(N2CCN(C(=O)CCc3c(C)nc4c(c3C)c(=O)n(C)c(=O)n4C)CC2)c(C)c1", "activity change, negative = inhibition": "-6.64%"}
{"smiles": "CC(C)Oc1cccc(-c2cnc(N3CCC(C(N)=O)CC3)s2)c1", "activity change, negative = inhibition": "0.0009%"}
{"smiles": "CCOCCCNC(=O)c1cc2c(=O)n3ccccc3nc2s1", "activity change, negative = inhibition": "-12%"}
{"smiles": "O=C(Nc1ncc(Cc2ccc(C(F)(F)F)cc2)s1)c1ccc(-c2ccc([N+](=O)[O-])cc2)o1", "activity change, negative = inhibition": "-11.4%"}
{"smiles": "CCOc1ccc(N(CC)C(=O)C2CCN(S(=O)(=O)c3cccc4nonc34)CC2)cc1", "activity change, negative = inhibition": "-21.2%"}
{"smiles": "CCOC(=O)C1CCCN(CC(=O)Nc2cc(C)c3c(=O)oc4ccccc4c3n2)C1", "note": "(stereo not given)", "activity change, negative = inhibition": "-8%"}
